Reference: PubChem BioAssay AID504408 (Broad Institute, 2011)
Among all 300,000 compounds or so, about 5,200 (1.7%) were called active. This is one part of a sample in which actives are shown more often than they occur.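 How the source made its calls: active means mean replicate activation of at least 50% with a set share of replicates each reaching 50%; inconclusive means only one of those two conditions met; inactive means mean below 50% and too few replicates reaching it.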

Assay: HSF-1 activators, primary screen, NIH3T3-HGL cells, MG132 stress, luminescence, single point (AID 504408);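 further: 0% = median of the neutral control wells and 100% = twice that signal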
Conditions: NIH3T3-HGL HSF-1 luciferase reporter, MG132, 8 h; at 9 µM; stronger effect = higher value; 100% = twice DMSO control signal

activation, inactive:
COc1ccccc1-c1nnc(-c2ccc(F)cc2)o1 38.9%
CCOc1ccc(S(=O)(=O)N2CCN(C(=S)NCC3CCCO3)CC2)cc1 (stereo not drawn) -5.36%
CCOc1ccc2nc(Nc3nc4ccc(NC(C)=O)cc4s3)sc2c1 36.7%
Cc1c(NC(=O)C(C)OC(=O)c2c3c(nc4ccccc24)CCC(C)C3)c(=O)n(-c2ccccc2)n1C (stereo not drawn) -5.9%
COc1ccc(C2=NN(C(C)=O)C(c3ccccc3)C2)cc1 (stereo not drawn) 21.6%
CC(C)(C)N1C(=O)[C@H]2[C@@H](c3ccc(Br)cc3)N3C(=O)N(c4cccc(Cl)c4)C(=O)[C@@]3(C)[C@H]2C1=O -6%
CN(Cc1c(F)cccc1Cl)C(=O)CNC(=O)c1ccc2c(c1)OCO2 -4.62%
COCCCn1c(SCC(=O)Nc2oc(C)c3c(C)n[nH]c(=O)c23)nc2sc3c(c2c1=O)CCC3 0.458%
Cc1ccc(N(CC(=O)Nc2cccc(N(C)S(C)(=O)=O)c2)S(C)(=O)=O)cc1 0.04%
O=C1CCCCC1Sc1ccc(Cl)cc1[N+](=O)[O-] (stereo not drawn) 8.24%
CC(C)CN(C(=O)COC(=O)c1ccc(Cl)c(N)c1)c1c(N)n(Cc2ccccc2)c(=O)[nH]c1=O -19.5%
COc1ccc(CNC(=O)C2CCCC2)cc1 -6.99%
O=S(=O)(O)Oc1c[nH]c2ccccc12 -0.476%
CCS(=O)(=O)c1ccc(-c2cccc(NC(=O)c3ccc(Br)o3)c2)nn1 -23.4%
Cc1ccc(/C=C/C(=O)Nc2cc(S(=O)(=O)N3CCCCCC3)ccc2OCC(F)(F)F)o1 2.76%
CCCn1nc(C(=O)NNC(=O)CCOc2ccccc2OCC)c2ccccc2c1=O 2.86%
O=C(COC(=O)c1ncc(Cl)c(Cl)c1Cl)NCc1cccs1 -3.74%
COc1cccc(COC(=O)C2CCN(S(=O)(=O)c3cccs3)CC2)c1OC 1.63%
CCC(=O)Nc1ccc(C(=O)Nc2cccc(OC)c2)cc1 11.2%
CN(C(=O)CN1C(=O)NC(C)(CCc2ccccc2)C1=O)c1ccccc1 (stereo not drawn) 5.79%
O=C(c1ccc(F)cc1)N1CCC(C(=O)N2CCN(S(=O)(=O)c3ccccc3Br)CC2)CC1 -3.27%
CCOc1ccc(NS(=O)(=O)c2ccc(C(=O)NC3CCN(Cc4ccccc4)CC3)cc2)cc1 -18.5%
c1ccc(C[C@H]2CNCCN2CCC23CC4CC(CC(C4)C2)C3)cc1 -13.4%
CN(C)CCCN(C(=O)c1ccc(S(=O)(=O)N2CCCCCC2)cc1)c1nc2cc3c(cc2s1)OCCO3 -46.2%
COc1ccccc1C(=O)Nc1ccc(NC(=O)c2ccco2)c(C)c1 -0.874%
COC(=O)c1c(C)[nH]c(C(=O)NCCc2ccc(S(N)(=O)=O)cc2)c1C 22.1%
CCN(c1cccc(C)c1)S(=O)(=O)c1ccc(-c2coc(C)n2)cc1 -1.05%
COc1ccc(/C=C/C(=O)NC(=S)NN2CCCCC2c2cccnc2)cc1 (stereo not drawn) 13.9%
COc1ccc(OCCCON2C(=O)c3ccccc3C2=O)cc1 3.41%
CCC(=O)Nc1ccc(C(=O)Nc2cc(C)on2)cc1 11.5%
CC(Oc1ccc(Cl)cc1)C(=O)Nc1ncccn1 (stereo not drawn) 9.27%
Cc1cc(C)c2c3c(sc2n1)C(c1ccccc1)C(C#N)=C(N)O3 (stereo not drawn) -10.5%
O=C1NC(c2cccc(Cl)c2)Nc2ccccc21 (stereo not drawn) 19.4%
COc1ccc(C(CNC(=O)c2cccc(NS(=O)(=O)c3ccc(C)c(F)c3)c2)N2CCCC2)cc1 (stereo not drawn) -2.57%
CSc1ccc(S(=O)(=O)NCC(=O)OCC(=O)NC2(C#N)CCCCC2)cc1[N+](=O)[O-] 1.77%
CCN1CCN(C(=O)N(Cc2ccc(Cl)cc2)S(=O)(=O)c2ccc(C)cc2)CC1 0.289%
Cc1nc(-c2ccc(F)cc2)c(CC(=O)Nc2cccc(S(=O)(=O)N3CCOCC3)c2)s1 4.29%
CC1CCN(C(=O)COC(=O)c2cc(S(=O)(=O)N3CCOCC3)ccc2Cl)CC1 -3.43%
Cc1cccc(C(=O)OC(C)C(=O)NC2CCCc3ccccc32)c1O (stereo not drawn) -1.67%
COc1cccc(/C=C/C(=O)OCC(=O)N2CCCc3ccccc32)c1 -15.2%
COc1ccc(CC(=O)OC(C)C(=O)Nc2ccc(S(N)(=O)=O)cc2)cc1 (stereo not drawn) -0.48%
Cc1n[nH]c(=O)c2c(NC(=O)COC(=O)c3ncc(Cl)c(Cl)c3Cl)oc(C)c12 -1.88%
CCOC(=O)c1c(C)[nH]c(C(=O)OCC(=O)c2ccc(OC)cc2OC)c1C -6.52%
COc1ccc(-c2cc(C(=O)n3cnc4ccccc43)c3ccccc3n2)cc1 -1.65%
O=C(c1ccncc1)N1CCN(S(=O)(=O)c2cc(C(F)(F)F)cc(C(F)(F)F)c2)CC1 4.51%
Cc1cccc(NC(=O)c2cc([N+](=O)[O-])ccc2N2CCN(C)CC2)c1 13.9%
Cc1ccc(C(=O)/C=C/Nc2ccc(S(=O)(=O)Nc3onc(C)c3C)cc2)cc1 2.18%
Cc1nnc(N/N=C/c2cccs2)[nH]c1=O -4.02%
Cc1cc(OCC(=O)N(C)c2c(N)n(Cc3ccccc3)c(=O)[nH]c2=O)c(C(C)C)cc1Cl -0.115%
COc1ccc2[nH]cc(/C=C(/C#N)S(=O)(=O)c3ccccc3)c2c1 0.918%
COC(=O)C(C)Oc1ccc2c(c1)O/C(=C\c1cccc(Br)c1)C2=O (stereo not drawn) -3.63%
O=C(Nc1ncccc1O)c1ccc(S(=O)(=O)N2CCCCCC2)cc1 3.69%
Cc1ccc(S(=O)(=O)N2CCC(C(=O)OCC(=O)N(C)c3ccccc3)CC2)cc1C -10.4%
COc1ccc(C(=O)c2c3ccc([N+](=O)[O-])cc3[n+]([O-])n2CCCN)cc1 11.6%
O=C(NCCC1CCCCN1S(=O)(=O)c1cccs1)C(=O)Nc1ccc(F)cc1F (stereo not drawn) -7.29%
COc1ccc(O[C@H]2C=C[C@@H](c3ccccc3)O[C@@H]2CO/N=C/C[C@@H]2C=C[C@H](OC(C)=O)[C@@H](COC(C)=O)O2)cc1 -4.12%
CCCOC(=O)Cc1c(O)c2ccccc2[nH]c1=O -21.7%
COc1ccc(S(=O)(=O)NCCCc2ccccc2)cc1 -30.2%
O=C(Nc1ncccc1O)c1ccc(S(=O)(=O)N2CCCC2)cc1 2.49%
CCOC(=O)C1=C(CN2CCc3ccccc32)NC(=O)NC1c1cccc([N+](=O)[O-])c1 (stereo not drawn) 39.3%
CC(C)(C)c1ccc(C(=O)NCCn2c(N)c(C#N)c3nc4ccccc4nc32)cc1 27.2%
O=C(c1cc(-c2ccco2)nc2ccccc12)N(Cc1nnc(-c2ccc(Cl)cc2)o1)C1CC1 16.1%
CCCCn1c(N)c(N(CCOC)C(=O)c2sc3ccccc3c2Cl)c(=O)[nH]c1=O 1.82%
O=C(c1ccc(Cl)c(S(=O)(=O)N2CCCCC2)c1)N1CCCCCC1 -11.6%
COc1ccccc1C(=O)NCCC(=O)NN1C(=O)NC2(CCCCC2)C1=O -5.35%
CC(=O)Cn1ncc(N2CCOCC2)c(Br)c1=O -14.8%
O=C(O)CN1CCN(C(c2ccccc2)c2ccccc2)CC1 -26.6%
Cc1ccccc1NC(=O)N1CCCC1C(=O)NCc1ccccc1 (stereo not drawn) -14.4%
CCCNC(=O)c1ccc(Cl)c(Cl)c1 8.76%
Cc1ccc2nc(NC(=O)C3CSC4(C)CCC(=O)N34)sc2c1 (stereo not drawn) 10.5%
COc1ccc(S(=O)(=O)N2CCC(C(=O)N3CCc4ccccc4C3)CC2)cc1OC -2.14%
Cc1ccc(C(=O)/C=C/c2c(C)nn(-c3ccccc3)c2Cl)cc1 42.3%
CN(CC(=O)NCc1cccnc1)S(=O)(=O)c1cc(Cl)ccc1Cl 1.99%
O=C(NC1CCCC1)c1ccc(Br)s1 7.08%

activation, active:
Cc1csc(NC(=S)Nc2cccc(Cl)c2)n1 58.4%
O=C1N=C(N2CCCC2)S/C1=C\c1cccc(Br)c1 103%
c1ccc2[nH]c(-c3nc4ccccc4[nH]3)nc2c1 77.8%
Cc1ccc(-c2c3c(=O)n(C)c(=O)n(C)c3cn2-n2cnnc2)cc1 89.3%
N#CC(=C1CCCC1)c1nc(-c2ccc(Cl)cc2)cs1 62.5%
COc1cccc(NC(=S)NC(=O)c2c(Cl)c(C)nn2C)c1 60.9%
O=C(NCCc1c[nH]c2ccccc12)c1cc2ccccc2oc1=O 62.1%
CCc1ccc(N(CC(=O)Nc2sc3c(c2C(=O)OC)CCCC3)S(C)(=O)=O)cc1 59.7%
Nc1cccc2c1C(=O)N(Cc1nnc(-c3ccccc3Br)o1)C2=O 54.8%
CC1(C)CC(N2CCN(C(c3ccccc3)c3ccccc3)CC2)=CC(=[N+]2CCCCC2)C1 59.1%
O=C(Nc1ccc(Br)cn1)c1ccc([N+](=O)[O-])cc1Cl 69.9%
O=C(NCCCn1ccnc1)c1cc(-c2ccccc2)on1 52.5%
Oc1ccccc1CNc1ncc(Br)cc1Br 114%
COC(=O)c1c(C)[nH]c(C(=O)/C=C/c2ccc(Cl)cc2)c1C 75.6%
COc1ccc(Cl)cc1NC(=O)CN(C)C(=O)CCCc1c[nH]c2ccccc12 60.8%
O=C(Nn1c(SCc2ccc([N+](=O)[O-])cc2)nc2ccccc2c1=O)c1ccc(F)cc1 51.9%
CC1CCCCC1NC(=O)/C(C#N)=C/C=C/c1ccccc1[N+](=O)[O-] (stereo not drawn) 53.4%
CCOC(=O)N1CCN(C(c2cccnc2)c2ccc3cccnc3c2O)CC1 (stereo not drawn) 67.9%
COc1ccc(C(=O)NC(=S)N2CCCCC2c2cccnc2)cc1OC (stereo not drawn) 60.1%
